From PubChem BioAssay (NCI)
“And” between values parts separate entries of the source, which are not always exact repeats. Equal entries are not always repeated. This is part of a sample that, as a whole, favours compounds with a hit. Of some 83,000 tested, about 20% had one in any assay.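 How to read the values: 0–100, growth inhibition (40 = 60% inhibited); 0, no net growth; -100 to 0, cell death (-40 = 40% of starting cells died; -100 = all dead).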 The source made the active and inactive calls. The calls were made as follows: active = growth percent below 10; inactive = the rest.

system: OVCAR-8 ovarian; test: NCI-60 one-dose screen, 48 h (100 = growth as untreated, 0 = no growth, -100 = all killed); conditions: 10 µM unless noted

SMILES | growth
NC(N)=N/N=C/c1ccc([N+](=O)[O-])o1 | 79.7% (inactive)
N#CSCc1c(Cl)cccc1Cl | 100% (inactive)
CC(=O)ON=C1C=CC(=C(C#N)c2ccccc2)C=C1 | 2.27% (active)
CCCCCCCCCCCCCCCCCCOP(=O)([O-])OC1CC[N+](C)(C)CC1 | 49.6% (inactive)
C[n+]1c(/C=C/c2ccc([N+](=O)[O-])cc2)ccc2ccccc21 | 91.3% (inactive)
c1ccc2c(c1)Nc1cc3ccccc3cc1N2 | 29.5% (inactive)
CCOC(=O)/C(=C\c1ccc(-c2ccccc2)cc1)C(C)=O | 113% (inactive)
O=C1c2ccccc2C(=O)c2sc(Nc3ccc(Cl)cc3)nc21 | 10.6% (inactive)
COc1ccc2nc3cc(Cl)ccc3c(NCCNc3c4ccc(Cl)cc4nc4ccc(OC)cc34)c2c1 | -65.4% (active)
CCOC(=O)/C=C/c1ccc([N+](=O)[O-])o1 | 11.4% (inactive)
COC(=O)c1nc(=S)[nH]c(C(=O)OC)c1C(=O)c1ccc2ccccc2c1 | 107% (inactive)
COc1cc(NS(C)(=O)=O)ccc1Nc1c2ccccc2nc2ccccc12 | 28.8% (inactive) and 23.2% (inactive) and 27.8% (inactive)
S=C(NCCNC(=S)[S][Sn]([c]1ccccc1)([c]1ccccc1)[c]1ccccc1)[S][Sn]([c]1ccccc1)([c]1ccccc1)[c]1ccccc1 | -99.2% (active)
CN(C)C(=O)SC1=C(c2c(Cl)cccc2Cl)C(=O)c2ccccc21 | 51.7% (inactive)
Cc1ccc2nc(-[n+]3cc4ccccc4cc3C)ccc2c1 | 33.6% (inactive)
O=C(O)C1C2CC3C(OC(=O)C31)C2Br (stereo not drawn) | 97.8% (inactive) and 100% (inactive)

system: OVCAR-5 ovarian; test: as above; conditions: 10 µM

SMILES | growth
CN(C)C(=O)c1ccc(SC(=S)NCc2ccccc2)cc1 | 113% (inactive)
COc1ccc(-c2cscc2N)cc1 | 87.5% (inactive)
O=C(Nc1c(Cl)cccc1Cl)Oc1cccc2cccnc12 | 103% (inactive)
O=C(Nc1cccc(Br)c1)Oc1cccc2cccnc12 | 108% (inactive)
O=C(O)c1c(Cl)c(Cl)c(Cl)c(Cl)c1-c1c2cc(I)c(=O)c(I)c-2oc2c(I)c(O)c(I)cc12 | 107% (inactive) and 98.5% (inactive) and 104% (inactive)

same assay, conditions: 10 µM unless noted

SMILES | growth
O=[N+]([O-])c1ccc2c(N=Nc3ccc4ccccc4c3O)c(O)cc(S(=O)(=O)O)c2c1 | 106% (inactive)
O=C(Nc1cccc(Br)c1)Oc1ccc(Cl)c2cccnc12 | 33.7% [100 µM] (inactive)
Oc1c(Cl)cc(Cl)c2cccnc12 | 94.9% (inactive)
COC(=O)[C@@]12OC[C@]34[C@H]([C@@H](O)[C@@H]1O)[C@@]1(C)[C@H](O)C(=O)C=C(C)[C@@H]1C[C@H]3OC(=O)C(OC(C)=O)[C@@H]24 (stereo partly drawn) | -11.5% (active)
CNC(=O)N/N=C/c1ccc([N+](=O)[O-])o1 | 110% (inactive)
O=C1C2=C(Nc3cc([N+](=O)[O-])ccc3N2)OC1c1c2ccccc2cc2ccccc12 (stereo not drawn) | 75.8% (inactive)
COc1cc(/C=C(/C)C[N+](=O)[O-])ccc1O | 110% (inactive)
O=C(O)c1ccc2c3c(ncnc13)-c1ccccc1C2=O | 116% (inactive)
Cc1ccc2nc(C[n+]3ccc4ccccc4c3)ccc2c1 | 79.7% (inactive)
C=C(Cl)C(=NC(C)(C)C)Nc1ccccc1C | 114% (inactive)
O=C1OCc2cccc3cccc1c23 | 108% (inactive)
NC(N)=N/N=C/c1ccc([N+](=O)[O-])o1 | 123% (inactive)
N#CSCc1c(Cl)cccc1Cl | 106% (inactive)
CC(=O)ON=C1C=CC(=C(C#N)c2ccccc2)C=C1 | 123% (inactive)
CCCCCCCCCCCCCCCCCCOP(=O)([O-])OC1CC[N+](C)(C)CC1 | -24.1% (active) and -61.2% (active)
C[n+]1c(/C=C/c2ccc([N+](=O)[O-])cc2)ccc2ccccc21 | 112% (inactive)
c1ccc2c(c1)Nc1cc3ccccc3cc1N2 | 69.7% (inactive)
CCOC(=O)/C(=C\c1ccc(-c2ccccc2)cc1)C(C)=O | 96.7% (inactive)
O=C1c2ccccc2C(=O)c2sc(Nc3ccc(Cl)cc3)nc21 | -62.5% (active)
COc1ccc2nc3cc(Cl)ccc3c(NCCNc3c4ccc(Cl)cc4nc4ccc(OC)cc34)c2c1 | -90.1% (active)
CCOC(=O)/C=C/c1ccc([N+](=O)[O-])o1 | 75% (inactive)
COC(=O)c1nc(=S)[nH]c(C(=O)OC)c1C(=O)c1ccc2ccccc2c1 | 101% (inactive)
COc1cc(NS(C)(=O)=O)ccc1Nc1c2ccccc2nc2ccccc12 | 46.8% [2.5 µM] (inactive)
S=C(NCCNC(=S)[S][Sn]([c]1ccccc1)([c]1ccccc1)[c]1ccccc1)[S][Sn]([c]1ccccc1)([c]1ccccc1)[c]1ccccc1 | -93.6% (active)
CN(C)C(=O)SC1=C(c2c(Cl)cccc2Cl)C(=O)c2ccccc21 | 106% (inactive)
Cc1ccc2nc(-[n+]3cc4ccccc4cc3C)ccc2c1 | 61.4% (inactive)
O=C(O)C1C2CC3C(OC(=O)C31)C2Br (stereo not drawn) | 103% (inactive) and 100% (inactive)
